Data as given in PubChem BioAssay (NCI).
About 83,000 compounds went through this panel and 20% of them were active in at least one assay; those are over-represented in the sample as a whole.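 Growth was measured after 48 h exposure to one concentration of compound in 96-well plates. Values under 10 count as active.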 A number with no mark means an inactive call. Calls of active or inactive are those of the source.

These compounds were tested on HL-60(TB) leukemia (assay: NCI-60 one-dose screen, 48 h (100 = growth as untreated, 0 = no growth, -100 = all killed)). Conditions: 10 µM unless noted.

SMILES	growth
COC(=O)c1[nH]cnc1/N=N/N(C)CCO	86.5%
Oc1cccnc1CN1CCCC1	100%
O=[N+]([O-])c1ccccc1/C=N\NC(=S)N/N=C/c1ccccc1[N+](=O)[O-]	9.57% (active)
O=C1/C(=C/c2ccccc2)Oc2ccc(O)c(I)c21	95.4%
Cc1ccc(C2=N[C@H]3CCC[C@@H]3N(c3ccccc3)C(C(Cl)Cl)=N2)cc1	93.2%
Nc1ncc(-c2ccc3ncnc(N4CCc5ccc(Cl)cc54)c3c2)cn1	-51.1% (active)
CC[C@]1(O)C[C@H]2CN(CCc3c([nH]c4ccccc34)[C@@](C(=O)OC)(c3cc4c(cc3OC)N(C=O)[C@H]3[C@@](O)(C(=O)OC)[C@H](OC(C)=O)[C@]5(CC)C=CCN6CC[C@]43[C@@H]65)C2)C1	-25.1% (active)
COc1ccccc1/C=C1\COc2ccc(O)c(O)c2C1=O	-21.9% (active)
Cc1cccc2c(NCCN(C)C)c3cccc(C(=O)NCCN(C)C)c3nc12	-8.73% (active)
COc1cc2ncnc(Nc3ccc(S(=O)(=O)Nc4nccs4)cc3)c2cc1OCCCN1CCOCC1	112%
CC(C)c1ccc(Nc2n[nH]c(=S)s2)cc1	97.7%
Cc1ccccc1N1C(c2ccccc2)=NNC12C=CC(=O)c1c(O)cccc12 (centres undefined)	70.2%
C#CC(F)(F)[C@]1(O)CCC2C3CCC4=CC(=O)CCC4=C3[C@@H](c3ccc(N(C)C)cc3)C[C@@]21C (some centres undefined)	56%
CCc1ccc(/C(C#N)=C/C=C/c2ccccc2)cc1	-1.39% (active)
